# 3CLpro inhibitor = SARS-CoV 3CLpro protease inhibition; inhibition, % at 6 µM; AID 1706; recombinant SARS-CoV 3CLpro, quenched FRET peptide cleavage; 0.14% of 290,000 active; in the data active means inhibition above about 12%
# BoNT-F LC inh = BoNT F light chain protease inhibition | Multiplex microsphere protease cleavage assay, flow cytometry | inhibition, % at 10 µM | 0.22% of 360,000 active | AID 588497; in the data active means inhibition above about 35%, passing the limit was not always enough; inconclusive means no clear call, values can overlap the other calls; further: plate controls were buffer without enzyme for full effect and enzyme alone for no effect
# Anthrax LF inh2 = anthrax lethal factor protease inhibition. multiplex microsphere protease cleavage assay, LF. inhibition, % at 10 µM. 0.12% of 360,000 active; further: plate controls were buffer without enzyme for full effect and enzyme alone for no effect
# BoNT A protease = blocks Botulinum neurotoxin A light chain protease. multiplex microsphere protease substrate cleavage, flow cytometry. inhibition, % at 10 µM. 0.17% of 360,000 active. AID 588499; further: plate controls were buffer without enzyme for full effect and enzyme alone for no effect
# CCHF vOTU inh = CCHFV vOTU protease inhibition; Pep-AMC fluorescence; 0.55% of 370,000 active; inhibition, % at 11.5 µM; in the data active means inhibition above about 30%; further: 0% = vehicle wells with enzyme and 100% = no enzyme wells
# Bead autofluor = counter-screen for toxin protease inhibitors: compound fluorescence | compound autofluorescence counterscreen, microsphere flow cytometry; stronger effect = higher value | fluorescence intensity (concentration not given with the values) | AID 624483 | 3.1% of 360,000 active; in the data active means fluorescence intensity above about 16000; inconclusive means no clear call, values can overlap the other calls
# * hit, by the source's call; ? = inconclusive; · = no result shown. Compounds with a hit are over-represented: about 3.9% of the library has one in this group of screens. Unless noted, no stated cut-off is given here; in the data, active means inhibition above about 30%; inconclusive means no clear call, values can overlap the other calls; inactive means below that.
SMILES,3CLpro inhibitor,BoNT-F LC inh,Anthrax LF inh2,BoNT A protease,CCHF vOTU inh,Bead autofluor
CN(C)S(=O)(=O)c1cccc(-n2sc3ccccc3c2=O)c1,-4.2,-0.8,-6.4,33.1*,-2.1,5640
COc1ccc2nc(N3CCCC(C(=O)NCCCN4C(C)CCCC4C)C3)sc2c1 (stereo not given),-1.7,-11.9,-6.8,-2.2,-5.4,6056
Cc1nc(NC(C)c2ccccc2)c2c3c(sc2n1)CCC3 (stereo not given),-0.6,-2.3,3.5,-0.8,·,16604*
Cc1nc2ncnn2c(C)c1CCC(=O)NCc1ccccc1,-6.7,-5.1,-1.1,-2.3,-0.1,20501*
FC(F)(F)c1cnc(Sc2nnc(-c3cccs3)n2CC2CCCO2)c(Cl)c1 (stereo not given),-1.5,0.8,-0.5,1.4,-1.7,20185*
O=[N+]([O-])c1cc(-n2cnnn2)ccc1N1CCC(Cc2ccccc2)CC1,2.4,-4.8,-3.5,-1.3,8.2,16952*
CCC(=NCCCN1CCOCC1)c1c(O)n(Cc2ccccc2)c(=O)[nH]c1=O,-2.9,1.8,1.6,1.0,-3.7,19516*
CCOC(=O)c1cccc(NC(=O)c2cccs2)c1,-2.6,2.9,-0.6,-0.3,4.2,2673
Cc1cccnc1NC(=O)Nc1cccc(F)c1,·,-5.6,-2.3,0.0,0.5,2927
CCN(C(=O)CN1C(=O)S/C(=C\C=C\c2ccccc2)C1=O)C1CCS(=O)(=O)C1 (stereo not given),2.3,0.4,-1.5,1.0,14.8,4446
COc1cccc(/C=C/C(=O)Nc2ccc3nc4n(c(=O)c3c2)CCCC4)c1OC,-4.7,-8.1,-2.0,-0.8,14.1,3354
COc1ccc(CN2CCN(c3ccccc3)CC2)c(C)c1C,0.7,-5.9,-1.1,?,11.2,23743*
O=C(CNC(=O)N1CC(=O)Nc2ccccc21)NCc1ccc(Cl)cc1,7.9,-2.3,0.3,0.3,12.8,5652
CCOc1nc(-c2ccccc2Cl)ccc1C#N,-6.1,-4.2,-3.4,-1.5,-5.7,20479*
COc1ccc(NC(=O)CCCOc2ccc(Cl)c(C)c2)cc1S(=O)(=O)N1CCOCC1,·,0.7,1.3,0.0,-0.6,3785
O=[N+]([O-])c1cccc(/C=N/n2c(COc3ccccc3)n[nH]c2=S)c1,0.3,2.9,-8.2,0.3,3.5,16172*
CCOC(=O)CCc1c(C)nc2ncnn2c1C,-3.3,-2.3,-1.5,?,5.8,23382*
CC(=O)Nc1ccc(NCC(=O)c2ccccc2)cc1,2.1,5.8,1.3,-0.3,7.8,5173
Cc1cccc(CN2CCN(c3ncccn3)CC2)c1,-1.3,?,-0.3,0.5,-2.7,4222
COC(=O)C[C@@H]1C=C[C@H](NC(=O)Cc2ccccn2)[C@@H](CO)O1,·,·,·,·,-3.7,·
CCc1c(C(=O)Nc2nnc(C3CC3)s2)csc1C,-0.2,0.0,1.3,?,-13.3,21291*
Cc1ccccc1CN1CCN(CCCc2ccccc2)C(CCO)C1 (stereo not given),-9.4,-16.3,11.4,0.2,5.1,4217
Cc1cc(N/C(=N\S(=O)(=O)c2ccc(F)cc2F)c2ccccc2)no1,-0.3,-7.4,-4.3,-5.6,-7.3,17822*
CCN(CC)C1=NC(=[N+](CC)CC)c2ccccc21,1.7,16.6,-9.4,14.5,-10.0,17474*
O=C(Nc1ccon1)c1cc2c(s1)CCCC2,-1.3,4.8,1.0,?,·,22744*
SMILES,3CLpro inhibitor,BoNT-F LC inh,Anthrax LF inh2,BoNT A protease,CCHF vOTU inh,Bead autofluor
N#C/C(=C\c1ccc2c(c1)OCCO2)C(=O)NC1CCCCC1,2.4,5.4,-1.9,-0.3,27.3,2043
CS(=O)(=O)Nc1cccc(C2=NN(C(=O)CCC(=O)O)C(c3cccs3)C2)c1 (stereo not given),-2.1,4.3,22.4,0.4,-2.2,2951
Cc1ccc(S(N)(=O)=O)c(C)c1N1CCCC1=O,-1.9,4.1,8.0,-0.9,-2.6,3405
Cc1ccc(S(=O)(=O)n2nc(-c3ccc(Cl)cc3)nc2NCc2ccco2)cc1,-2.2,-5.7,-6.2,?,-1.5,23333*
CCOC(=O)N1CCC(NC(=O)CCCC(=O)O)CC1,-5.1,-3.5,-3.3,-0.6,-0.1,5938
COc1cccc(CNC(=O)CN2C(=O)CC(c3ccccc3)=Nc3ccccc32)c1,2.6,-1.1,-2.8,-1.1,-7.9,5382
CCN(Cc1ccccc1)Cc1cccc([N+](=O)[O-])c1,4.1,-3.8,-0.5,-0.1,-8.7,10649
O=C(OCC(=O)N1CCCC1=O)c1ncc(Cl)c(Cl)c1Cl,·,6.2,4.5,0.4,0.9,5625
O=C1NC(c2cccnc2)Nc2sc3c(c21)CCCC3 (stereo not given),-0.7,-6.3,4.2,-1.3,-10.2,10852
Cc1ccc(CNS(=O)(=O)c2c(C(=O)N3CCCCCC3)c(C)n(C)c2C)cc1,0.0,6.3,5.3,4.0,11.0,5145
CCCC(=O)NC(c1cccs1)c1cc([N+](=O)[O-])c2cccnc2c1O (stereo not given),-1.8,-12.8,-3.6,-2.0,22.0,7550
CCc1nc(N)c(C#N)c(-c2ccc(F)cc2)c1C,-1.3,-2.8,-3.0,0.1,-3.0,2821
COC(F)(C(=O)Nc1ccc2c(c1)C(=O)NC2=O)C(F)(F)F (stereo not given),1.9,1.9,2.6,1.2,5.8,22859*
C=CCC[C@@H](Cc1ccc(F)cc1)C(=O)OC[C@@H](NC(=O)[C@H](CC=C)CC(=O)N(CCO)Cc1ccccc1)c1ccccc1,·,-8.6,-1.1,-0.2,24.4,4177
Cc1ccc(F)cc1NC(=O)C1CCCN(c2ncccn2)C1 (stereo not given),1.1,-1.5,-2.3,-0.2,8.5,20027*
COc1ccc(-c2nnc(CSc3nnc(-c4ccncc4)n3C3CCCCC3)o2)cc1OC,-2.2,-1.1,0.3,?,-6.2,19681*
Cc1ccccc1NC(=S)NC(NC(=O)COc1ccccc1)C(Cl)(Cl)Cl (stereo not given),7.9,-7.9,-1.6,-1.9,-9.2,4553
COc1cccc(-c2nnn(CCC(=O)O)n2)c1,9.5,2.9,1.3,?,2.2,19600*
COc1ccc(/C(=C/Nc2cccc(Br)c2)C(C)=O)cc1OC,-3.8,2.3,-8.5,0.2,0.5,4107
O=C(COc1ccccc1)N(Cc1ccccc1)c1nc(-c2ccccc2)cs1,-1.6,1.8,-0.7,0.9,-7.2,21962*
O=C(Cc1ccc2ccccc2c1)NC(Cc1ccccc1)C(=O)O (stereo not given),·,-7.8,0.7,-0.6,2.6,3021
Cc1nc(SCC(=O)Nc2ccc3c(c2)OCCO3)c2oc3ccccc3c2n1,4.0,0.2,0.9,0.3,-15.1,20676*
CCc1ccc(OCCNC(=O)c2ccc(S(=O)(=O)N(C)C)cc2)cc1,-0.7,0.2,-2.5,0.0,-5.5,22522*
COc1cccc(-c2cc(C(=O)NCc3ccco3)no2)c1,3.4,-4.6,-3.2,-2.8,-12.3,24153*

# High-throughput results from PubChem.
